Compound activity (PubChem)
In the library only some 4.1% were active in any assay of this set; here they are far more common.
DAX1 inh-1 = inhibitors of DAX1 repression of SF-1 activated StAR promoter; HEK293T StAR-luciferase reporter, SF-1/DAX-1 repression relief; inhibition, % at 6.8 µM; actives 1.1% (n = 370,000);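 active = inhibition above the mean over all tested compounds plus 3 SD, cut at about 3.6% in these data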;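 also: 0% = DAX-1 cells with DMSO and 100% = cells lacking DAX-1 with DMSO; higher inhibition means more luminescence from relief of DAX-1 repression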
hcDAF12 agonist = activators of H. contortus DAF-12 nuclear receptor. HEK293 hcDAF-12 lit1-tk-luc reporter, luminescence; 0% DMSO, 100% Δ7-dafachronic acid. activation, % at 6.8 µM. actives 1.4% (n = 370,000). AID 652067;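 active = activation above the mean of all tested compounds plus 3 SD, cut at about 5.5% in these data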;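 also: 100% = response to 3 µM Δ7-dafachronic acid high control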
hgDAF12 agonist = agonists of H. glycines DAF-12 nuclear receptor; activation, % at 6.8 µM; actives 1.8% (n = 370,000); HEK293 GAL4-hgDAF12 UAS-luciferase reporter, agonist luminescence; normalized to butyrate control;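 active = activation above a cutoff set at the mean of all screened compounds plus 3 SD, cut at about 10% in these data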;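 also: 0% = DMSO wells and 100% = sodium butyrate wells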
DAX1 inh-2 = inhibits human nuclear receptor DAX1 | P51843 | HEK293 Gal4-DAX1 luciferase reporter, luminescence | inhibition, % at 6.75 µM | actives 0.99% (n = 340,000);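 active = inhibition above the mean over all tested compounds plus 3 SD, cut at about 4.2% in these data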;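 also: 0% = DAX1-transfected cells with DMSO and 100% = empty-vector control cells with DMSO; inhibition shows as a rise in luminescence from relieved DAX1 repression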
Target sequence (P51843 207-470 limits assumed): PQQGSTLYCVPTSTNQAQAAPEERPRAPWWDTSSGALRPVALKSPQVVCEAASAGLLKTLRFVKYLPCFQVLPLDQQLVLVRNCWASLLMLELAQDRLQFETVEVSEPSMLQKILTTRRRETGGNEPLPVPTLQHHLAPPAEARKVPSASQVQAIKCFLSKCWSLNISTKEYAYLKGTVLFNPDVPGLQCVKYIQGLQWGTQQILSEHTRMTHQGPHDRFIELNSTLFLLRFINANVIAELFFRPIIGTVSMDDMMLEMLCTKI
ssDAF12 agonist = S. stercoralis DAF-12 activation, primary screen | HEK293 ssDAF-12/GRIP1 lit1-tk-luc reporter, luminescence; % of 3 µM dafachronic acid response | activation, % at 6.8 µM | actives 1% (n = 370,000) | AID 652126;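 active = activation above the mean over all tested compounds plus 3 SD, cut at about 0.9% in these data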;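 also: 0% = DMSO-only wells and 100% = 3 µM delta7-dafachronic acid wells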
* marks the source's active call; other numbers are inactive results; / = no result given.

SMILES	DAX1 inh-1	hcDAF12 agonist	hgDAF12 agonist	DAX1 inh-2	ssDAF12 agonist
COc1ccc(C2C(C(=O)N3CCN(C=O)CC3)CC(=O)N2c2ccc(OC)cc2)cc1 (configuration not stated)	0.2	0.1	-0.8	/	-1.1
O=C1C2C3C=CC(C3=C3CCCCC3)C2C(=O)N1c1ccccc1 (configuration not stated)	-0.2	-0.8	0.3	-0.6	-1.4
CS(=O)(=O)N1CCc2cc(C(=O)Nc3ccccc3Cl)ccc21	1.0	-0.7	3.5	20.9*	-0.9
CN(C)[C@@H]1CCN(c2cccc3c2S(=O)(=O)N2CC[C@@H](C2)O3)C1	-0.6	3.0	-0.8	/	-0.7
CN1CCCC(OC(=O)c2ccc(Cl)cc2)C1 (configuration not stated)	0.5	-0.1	1.2	0.8	-1.5
C#CCNC(=O)C[C@@H]1C[C@@]2(C(=O)OC)CCCCC=C2N(Cc2ccc(Cl)cc2Cl)C1=O	-1.1	-0.5	-1.0	/	-0.8
O=C(Cc1ccc2c(c1)OCO2)N1CCC(n2nc(-c3ccccc3)oc2=O)CC1	/	-3.6	-3.0	/	-1.9
CC(Nc1nc(-c2ccccc2O)nc2ccccc12)c1ccccc1 (configuration not stated)	2.0	4.2	9.6	1.1	0.7
O=Cc1ccc2cccnc2n1	-0.2	6.1*	1.4	1.3	2.0*
CCCN1CCc2c(sc(NC(=S)NC(=O)c3ccccc3)c2C#N)C1	3.0	3.0	5.3	4.8*	-1.6
CCOc1ccc(/C=C/C2=NNC(=O)CC2)cc1	0.6	1.9	11.4*	0.9	-1.7
O=C(O)c1cccc(C(=O)O)c1S(=O)Cc1ccccc1 (configuration not stated)	1.3	0.0	3.8	/	-1.4
COc1cc(OC)cc(C(=O)NC(=S)N2CCCCC2c2cccnc2)c1 (configuration not stated)	0.9	-0.3	-2.4	3.9	-1.4
CCC(CC)NC(=O)Cc1ccccc1[N+](=O)[O-]	0.8	5.6*	1.9	0.8	0.1
Cc1cccc(Cc2nnc(CCC(=O)N(C)CCc3ccccc3)o2)c1	1.7	4.2	11.9*	1.7	-0.6
c1ccc(-c2noc(-c3ccccc3-c3ccccc3)n2)cc1	-0.2	-0.8	-0.4	-0.1	-0.9
CCCC(C)NC(=O)CC1Oc2ccccc2NC1=O (configuration not stated)	0.7	-2.4	1.6	/	-0.8
O=C(Nc1nc(-c2cccs2)cs1)c1ccco1	4.1*	3.8	10.8*	2.5	-0.2
Cc1ccc2oc(-c3cccc(NC(=S)NC(=O)c4cccs4)c3)nc2c1	1.1	2.7	3.5	1.1	-0.7
COc1ccccc1C(=O)Nc1nnc(S(=O)(=O)N2CCC(C)CC2)s1	0.2	0.7	3.4	5.0*	-0.6
COc1cccc(NC(=O)C(C)OC(=O)c2n[nH]c3ccccc23)c1 (configuration not stated)	-0.8	1.1	11.1*	0.2	0.3
COc1ccc(CNC(=O)c2ccc(CS(=O)(=O)c3ccc(Br)cc3)o2)cc1	-1.3	-2.3	3.1	6.2*	-1.4
Cc1cc(C)c(C#N)c(SCc2ccccc2[N+](=O)[O-])n1	-0.9	1.4	-0.1	-0.7	-0.9
COc1ccc([C@H]2C[C@H](O)[C@@H](n3cc(C4CC4)nn3)CN2C(=O)C2CCCCC2)cc1	-0.4	-1.9	-0.7	1.1	0.0
COc1ccc2nc(/C(C#N)=C\c3ccc(C(=O)O)cc3)[nH]c2c1	1.9	3.7	12.8*	0.4	0.0
SMILES	DAX1 inh-1	hcDAF12 agonist	hgDAF12 agonist	DAX1 inh-2	ssDAF12 agonist
O=S(=O)(NC1=NCCCCC1)c1cc(F)ccc1F	-0.1	-0.8	1.4	4.5*	-1.2
COC(=O)C1CN(C2CC2)CCS(=O)(=O)N1Cc1cn(Cc2ccc(C)cc2)nn1 (configuration not stated)	1.2	0.2	1.2	/	-1.0
O=C(O)/C(=C\c1ccc(-c2ccccc2[N+](=O)[O-])o1)c1ccccc1	0.1	5.7*	3.9	2.4	0.9*
COc1ccc(CN(C)C(=O)C2CSC3(C)CCC(=O)N23)c(OC)c1 (configuration not stated)	0.9	-1.0	-1.3	-0.5	-0.4
CC(=O)Nc1sc2c(c1-c1nc3ccccc3s1)CCOC2	/	-0.7	3.9	/	-1.9
C=CCn1c(=NC(=O)c2cccc(N3C(=O)CCC3=O)c2)sc2cccc(OC)c21	-0.6	-2.2	0.3	4.8*	-1.1
COc1ccccc1CNC(=O)CSc1nnc2ccc(-c3cccnc3)nn12	0.0	0.2	-1.7	4.4*	-1.4
Cc1ccc2nc(-c3cccc(S(=O)(=O)N(C)C)c3)cn2c1	1.2	2.4	10.6*	0.2	-0.2
CCC(=O)N1N=C(c2ccc(NS(C)(=O)=O)cc2)CC1c1ccc(N(C)C)cc1 (configuration not stated)	0.5	1.1	13.0*	-0.5	-1.4
CCCC(=O)Nc1nc2ccc(NC(=O)c3ccc(Br)o3)cc2s1	-1.4	-1.6	-1.9	-1.9	-1.3
Fc1ccc(NC2CCC23CCC(c2ccccc2)CC3)cc1C(F)(F)F (configuration not stated)	/	-1.5	1.4	/	-1.8
O=C1NC[C@@H](CCCCN2C[C@H](Cc3ccccc3)N(Cc3ccccc3)C(=O)C2=O)N(Cc2ccccc2)C1=O	-0.5	1.6	2.5	/	-1.0
O=C(COC(=O)CCc1c[nH]c2ccccc12)Nc1ccc([N+](=O)[O-])cc1	-0.7	0.7	-2.4	5.2*	-1.2
Cc1ccc(-c2cc(-c3nnc(SCC(=O)N4CCOCC4)n3N)[nH]n2)cc1	-1.1	-2.4	-1.3	/	-1.3
Nc1ccc2c(=O)[nH][nH]c(=O)c2c1	-0.9	-1.6	2.6	-1.2	-0.3
COc1cccc(C(C(=O)NC2CCCC2)N2CCN(c3cc(C)nc4ccccc34)CC2)c1OC (configuration not stated)	-1.4	0.5	-2.5	/	-0.5
CC(C)(C)c1ccc(C(=O)NC(=S)N2CCCC2)cc1	0.7	3.9	3.3	0.9	1.8*
CCOC(=O)[C@@]12CCCC=C1N(CCc1ccc(Cl)cc1)C(=O)[C@H]2CC(=O)NCc1cccc(C(F)(F)F)c1	-1.1	-2.5	4.0	/	-1.9
COc1cc(N)c(Cl)cc1NC(=O)c1ccccc1	0.5	-0.2	2.8	1.1	-0.7
CNc1snc(C)c1C(=O)OC(C)C(=O)Nc1cccc(OC)c1 (configuration not stated)	-2.5	-3.2	-0.9	-0.3	-1.5
COC(=O)c1cc(-c2ccc(C)cc2)n[nH]1	0.8	1.6	6.8	0.6	-0.5
S=C(NCCc1ccccc1)NC1CCCCCC1	2.7	2.8	10.9*	2.6	-0.4
COc1ccc(OCC(=O)C2CC2)c(C#N)c1	0.1	2.4	1.5	7.2*	0.2
O=C(N/N=C/c1ccncc1)c1ccc2c(c1)OCO2	1.1	-0.1	10.9*	-0.1	-1.0
CCN(CC)C(=O)Cn1nc(Cc2ccncc2)c2ccccc2c1=O	-1.4	1.3	0.3	/	-1.2
Clc1ccc(/C=N/Nc2nc(Cl)nc3ccccc23)cc1	1.5	3.7	9.8	3.7	-0.7
